Results from PubChem BioAssay (NCI).
About 83,000 compounds went through this panel and 20% of them were active in at least one assay; those are over-represented in the sample as a whole.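 Step 1: grow cells in 96-well plates. Step 2: add test compound at a single concentration. Step 3: incubate 48 h. Step 4: record percent growth.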 Unmarked numbers belong to inactive results. Active and inactive are the calls of the source. How the source made its calls: active means growth percent below 10; inactive means the rest.

Columns and labels:
Assay in all cases: NCI-60 one-dose screen, 48 h (100 = growth as untreated, 0 = no growth, -100 = all killed)
Conditions in all cases: 10 µM unless noted
DU-145 prostate = tested on: DU-145 prostate
K-562 leukemia = tested on: K-562 leukemia
MALME-3M melanoma = tested on: MALME-3M melanoma
MDA-MB-231 breast = tested on: MDA-MB-231 breast
RXF 393 renal = tested on: RXF 393 renal
SF-268 CNS = tested on: SF-268 CNS
SF-295 CNS = tested on: SF-295 CNS
SF-539 CNS = tested on: SF-539 CNS
UACC-257 melanoma = tested on: UACC-257 melanoma
M14 melanoma = tested on: M14 melanoma
HCT-15 colon = tested on: HCT-15 colon
HT29 colon = tested on: HT29 colon
SNB-75 CNS = tested on: SNB-75 CNS
SNB-19 CNS = tested on: SNB-19 CNS
U251 CNS = tested on: U251 CNS
PC-3 prostate = tested on: PC-3 prostate
SK-MEL-5 melanoma = tested on: SK-MEL-5 melanoma
UACC-62 melanoma = tested on: UACC-62 melanoma
SK-MEL-28 melanoma = tested on: SK-MEL-28 melanoma
LOX IMVI melanoma = tested on: LOX IMVI melanoma

Row | SMILES | growth (DU-145 prostate) | growth (K-562 leukemia) | growth (MALME-3M melanoma) | growth (MDA-MB-231 breast) | growth (RXF 393 renal) | growth (SF-268 CNS) | growth (SF-295 CNS) | growth (SF-539 CNS) | growth (UACC-257 melanoma) | growth (M14 melanoma) | growth (HCT-15 colon) | growth (HT29 colon) | growth (SNB-75 CNS) | growth (SNB-19 CNS) | growth (U251 CNS) | growth (PC-3 prostate) | growth (SK-MEL-5 melanoma) | growth (UACC-62 melanoma) | growth (SK-MEL-28 melanoma) | growth (LOX IMVI melanoma)
1 | C/C(Cc1ccc(Cl)cc1)=C(/c1ccc(Cl)cc1)c1ccc(OCCN2CCCC2)cc1 | 87% | 15.2% | 77.7% | 89.2% | 86.3% | 92.4% | 92.9% | 89.7% | 79.7% | 78.2% | 28.3% | 22.1% | 78.2% | 89.8% | 58.3% | 65.4% | 93.1% | 95.6% | 98.2% | 
2 | Cc1oc(-c2ccccc2Cl)cc1C(=O)Nc1ccc(S(N)(=O)=O)cc1 | 104% | 96.3% | 98.6% | 93.3% | 111% | 104% | 104% | 95.4% | 95% | 93.8% | 103% | 108% | 89.9% | 99.1% | 94.9% | 107% | 97.3% | 95.8% | 101% | 
3 | C=C1C(=O)O[C@H]2[C@H]1CC/C(COC(=O)NCc1cc3ccccc3[nH]1)=C\CC[C@@]1(C)O[C@@H]21 | 1.16% (active) | -5.26% (active) | -59.4% (active) | -42.5% (active) | -86.2% (active) | 59.3% | 90.1% | -46.2% (active) | 46.2% | -27.9% (active) | -4.13% (active) | -42.6% (active) | 62% | 58.8% | 54.6% | 38% | 9.31% (active) |  | -26.9% (active) | -15.8% (active)
4 | OCC1OC(n2cnc3c(Cl)ncnc32)CC1O (stereo not given) | 113% | 103% | 97.5% | 106% | 103% | 99.1% | 114% | 96.2% | 110% | 104% | 95.6% | 107% | 102% | 96.1% | 99.2% | 88.9% | 106% | 101% | 110% | 
5 | CCOc1ccc(NC(=O)c2ccoc2COc2ccccc2)cc1 | 106% | 88.8% | 100% | 98.7% | 106% | 97.8% | 101% | 98.5% | 106% | 104% | 101% | 107% | 107% | 95.3% | 99.4% | 95.7% | 99.1% | 79.8% | 101% | 
6 | CC(C)(C)c1ccc(OCCCCCCCN2CCNCC2)cc1 | 45.6% | 0.406% (active) | -50.4% (active) | 19.3% | 28.2% | 59.5% | 17.3% | 67.3% | 48.2% | 45.2% | -22.1% (active) | 6.93% (active) | 51.8% | 54.4% | 12.9% | 28.1% | 43.9% |  | 53% | -77.8% (active)
7 | N#CC1=C(N)Oc2ccc3ccccc3c2C1c1ccccc1Cl (stereo not given) | 73.3% | 13.2% | 46.2% | 51.3% | 58.7% | 57.7% | 11.7% | 35% | 66.7% | 13.4% | 24% | 22.2% | -2.04% (active) | 33.9% | 37.2% | 46.1% | 42.7% | 24.2% | 61.1% | 
8 | CCCCn1c(-c2ccc(O)cc2)cn2c3c(=O)[nH]c(=O)n(C)c3nc12 | 101% | 34.3% | 90.7% | 66.5% | 74.9% | 86.3% | 78.1% | 74.9% | 79.1% | 54.1% | 54.2% | 77.6% | 53.2% | 82.5% | 66.7% | 68.9% | 51.9% | 51.2% | 74.7% | 
9 | O=C1CN(c2ccccc2)C(=O)C1C(=O)Nc1ccc(Cl)c(Cl)c1 (stereo not given) | 38.9% [100 µM] | 20.1% [100 µM] | -11.7% [100 µM] (active) | 27.2% [100 µM] | 34.7% [100 µM] | 31.2% [100 µM] | 0.977% [100 µM] (active) | -9.88% [100 µM] (active) | 16.2% [100 µM] | 28.8% [100 µM] | 27.9% [100 µM] | 3.98% [100 µM] (active) | 6.38% [100 µM] (active) | 3.37% [100 µM] (active) | -7.08% [100 µM] (active) | 27.1% [100 µM] | -6.23% [100 µM] (active) | -3.41% [100 µM] (active) | 33.4% [100 µM] | 
10 | Cn1cc(-c2csc(-c3cn(CCNC(=O)OC(C)(C)C)c4ccccc34)n2)c2cccnc21 | 101% | 56.2% | 82.8% | 82.9% | 105% | 90.5% | 97.7% | 93.1% | 92.2% | 61.1% | 60.1% | 90.9% | 88.5% | 94.3% | 83.1% | 36.9% | 20.1% |  | 94.3% | 82.4%
11 | COc1ccc2c(c1)c1nc3cc(C)c(C)cc3nc1n2CCN(C)C | 11.9% | -2.38% (active) | -30.8% (active) | -2.89% (active) | 13.2% | 31.3% | 4.6% (active) | -13.2% (active) | 8.99% (active) | 4.45% (active) | -80.3% (active) | -1.79% (active) | 22.2% | 13.6% | -85.8% (active) | -14.4% (active) | 45.3% | 11% | 9.16% (active) | 
12 | CCCCC[C@H]1CC=C2C(=O)C(Cl)=C[C@@H]2CC=CCCCC(=O)O[C@@H](CCCCC)CC=C2C(=O)C(Cl)=C[C@@H]2CC=CCCCC(=O)O[C@@H](CCCCC)CC=C2C(=O)C(Cl)=C[C@@H]2CC=CCCCC(=O)O1 | 59.9% [8 µM] | 27.7% [8 µM] | 105% [8 µM] | 53.1% [8 µM] | 79.2% [8 µM] | 73.1% [8 µM] | 106% [8 µM] | 88% [8 µM] | 76.3% [8 µM] | 48.2% [8 µM] | 71.6% [8 µM] | 44.4% [8 µM] | 106% [8 µM] | 61.3% [8 µM] | 35.2% [8 µM] | 70.2% [8 µM] | 62.2% [8 µM] |  | 52% [8 µM] | 14.5% [8 µM]
13 | CC1(C)C(=O)CC[C@]2(C)[C@H]3C(=O)C=C4[C@@H]5C[C@@](C)(C(=O)NCCNCCN)CC[C@]5(C)CC[C@@]4(C)[C@]3(C)CC[C@@H]12 | 102% | 86.6% | 92.2% | 102% | 103% | 83.9% | 101% | 98.7% | 101% | 90.6% | 99.4% | 98% | -29.7% (active) | 98.4% | 88.3% | 90.4% | 96.8% | 98.1% | 104% | 
14 | Clc1ccccc1-c1nc(Nc2nc3ccccc3s2)nc(C(Cl)(Cl)Cl)n1 | 15.9% | 50.8% | 79.6% | 14.5% | 16.7% | 81.7% | 37.8% | 32.8% | 83.9% | 80.1% | 19.2% | 13.1% | 58.2% | 43.5% | 20.5% | 40.8% | 90.7% | 48.1% | 51.3% | 
15 | CCCCC[C@H]1C/C=C2/C(=O)C(Cl)=C[C@@H]2C/C=C\CCCC(=O)O1 | -83.1% (active) | 2.39% (active) | -35.2% (active) | -10.7% (active) | -90.9% (active) | -37.1% (active) | -35% (active) | -76.7% (active) | -53.3% (active) | -52.8% (active) | -61.9% (active) | -22.6% (active) | 5.2% (active) | -73.4% (active) | -91.7% (active) | -46.6% (active) | -77.5% (active) |  | -64.7% (active) | -85.2% (active)
